The panel holds about 79,000 compounds, 15% with a hit somewhere; the sample as a whole holds those more often. The source made the active and inactive calls. Rule as the data show it: active = growth inhibition above about 70%; inactive = the rest.
Experiments:
[1] = NCI Yeast Anticancer Drug Screen. Data for the rad52 strain (AID 147);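 also: 0% = growth of vehicle-treated control cultures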; details: S. cerevisiae rad52 mutant growth inhibition, active compounds read high
Summary of the method: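 Yeast strain carrying a DNA damage repair alteration was exposed to test compounds. Growth inhibition was measured relative to vehicle-treated controls.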

[2] = NCI Yeast Anticancer Drug Screen. Data for the wt1 strain (AID 149);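 also: 0% = growth of vehicle-treated wt1 cultures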; details: S. cerevisiae wt1 strain (SPY 50644) growth inhibition, active compounds read high
Summary of the method: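 wt1 strain grown with compound or vehicle; inhibition taken from the growth difference.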

[3] = NCI Yeast Anticancer Drug Screen. Data for the rad50EPP+ strain (AID 151);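 also: 0% = growth of vehicle-treated control cultures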; details: S. cerevisiae rad50 mutant strain, active compounds read high
Summary of the method: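 Yeast strain carrying rad50 alteration (rad50EPP+) exposed to compounds; growth inhibition measured relative to vehicle-treated controls.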

[4] = NCI Yeast Anticancer Drug Screen. Data for the mgt1 strain (AID 153); details: S. cerevisiae mgt1 mutant growth inhibition, active compounds read high
Summary of the method: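 Yeast mgt1 strain (DNA repair/cell-cycle alteration panel) exposed to compounds; growth inhibition measured relative to vehicle-treated controls.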

[5] = NCI Yeast Anticancer Drug Screen. Data for the rad50 strain (AID 155);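 also: 0% = growth of vehicle-only cultures of the same strain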; details: S. cerevisiae rad50 strain growth inhibition, active compounds read high
Summary of the method: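 DNA repair mutant yeast, compound exposure, growth read-out; inhibition is taken relative to vehicle.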

[6] = NCI Yeast Anticancer Drug Screen. Data for the mec2-1 strain (AID 157); details: S. cerevisiae mec2-1 strain, active compounds read high
Summary of the method: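 mec2-1 yeast strain, carrying an alteration in DNA damage repair or cell cycle control, was exposed to compounds; growth inhibition was measured relative to vehicle-treated controls.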

[7] = NCI Yeast Anticancer Drug Screen. Data for the rad14 strain (AID 159);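 also: 0% = growth of vehicle-treated control cultures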; details: S. cerevisiae rad14 strain growth inhibition, active compounds read high
Summary of the method: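 DNA repair-defective yeast, compound-exposed; % growth inhibition derived by comparison with vehicle-treated controls.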

[8] = NCI Yeast Anticancer Drug Screen. Data for the sgs1 mgt1 strain (AID 161);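 also: 0% = growth of cultures given vehicle only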; details: S. cerevisiae sgs1 mgt1 strain, active compounds read high
Summary of the method: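 Percent growth inhibition was derived by comparing compound-exposed mutant yeast with vehicle-exposed cultures. The strain carries alterations in DNA damage repair.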

[9] = NCI Yeast Anticancer Drug Screen. Data for the CLN2oe strain (AID 163);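 also: 0% = growth of vehicle-only control cultures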; details: S. cerevisiae CLN2oe strain, active compounds read high
Summary of the method: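 Yeast cells carrying a defined cell-cycle control alteration were exposed to test compounds. Growth inhibition was scored against vehicle-treated control cultures.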

[10] = NCI Yeast Anticancer Drug Screen. Data for the cln2 rad14 strain (AID 165);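 also: 0% = growth equal to vehicle treated cultures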; details: S. cerevisiae cln2 rad14 strain, active compounds read high
Summary of the method: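 Yeast carrying cln2 and rad14 alterations (cell cycle control and DNA damage repair) were exposed to compounds. Growth inhibition was measured against vehicle-treated controls.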

[11] = NCI Yeast Anticancer Drug Screen. Data for the bub3 strain (AID 167); details: S. cerevisiae bub3 mutant strain, active compounds read high
Summary of the method: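 In this screen, a yeast mutant lacking normal mitotic checkpoint function is challenged with compound. Relative growth versus vehicle gives the inhibition value.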

[12] = NCI Yeast Anticancer Drug Screen. Data for the wt2 strain (AID 169);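 also: 0% = growth of vehicle-treated yeast cultures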; details: S. cerevisiae wt2 strain growth inhibition, active compounds read high
Summary of the method: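 Yeast cells were exposed to test compounds, and growth inhibition was measured relative to vehicle-treated controls.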

[13] = NCI Yeast Anticancer Drug Screen. Data for the mlh1 strain (AID 171);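 also: 0% = growth of vehicle-treated control cultures of the same strain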; details: S. cerevisiae mlh1 strain growth inhibition, active compounds read high
Summary of the method: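 Yeast carrying a defined genetic alteration in DNA damage repair or cell cycle control were exposed to test compounds. Growth inhibition was measured relative to vehicle-treated controls.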

[14] = NCI Yeast Anticancer Drug Screen. Data for the mlh1 rad18 strain (AID 175); details: S. cerevisiae mlh1 rad18 strain growth inhibition, active compounds read high
Summary of the method: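 Growth inhibition of the yeast strain was measured after compound exposure and expressed relative to vehicle-treated controls. The strain carries defined defects in DNA damage repair.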

[15] = NCI Yeast Anticancer Drug Screen. Data for the rad18 strain (AID 177); details: S. cerevisiae rad18 mutant growth inhibition, active compounds read high
Summary of the method: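 Yeast carrying a defined DNA damage repair alteration were exposed to compounds. Growth inhibition was expressed relative to vehicle-treated controls.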

[16] = NCI Yeast Anticancer Drug Screen. Data for the sgs1 strain (AID 173);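 also: 0% = growth of vehicle-only control cultures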; details: S. cerevisiae sgs1 mutant, active compounds read high
Summary of the method: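 Yeast mutant strains carrying defined defects in DNA damage repair or cell cycle control were exposed to test compounds. Growth inhibition was scored against vehicle-treated controls.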

[17] = at 5.0 µM (retest, dose inferred, filed as 0.5)
[18] = at 50.0 µM (retest, dose inferred, filed as 5.0)

Measured: growth inhibition

Cn1c(-c2ccc(/C=N\N3CCN(/N=C/c4ccc(-c5c[n+]6ccccc6n5C)cc4)CC3)cc2)c[n+]2ccccc12
inactive: [1]; at 1.2 µM -56% | [1]; at 3.7 µM -61% | [1]; at 11.0 µM -48% | [1]; at 33.0 µM 23% | [2]; at 1.2 µM -9% | [2]; at 3.7 µM -13% | [2]; at 11.0 µM -4% | [2]; at 33.0 µM 28% | [3]; at 1.2 µM -36% | [3]; at 3.7 µM -26% | [3]; at 11.0 µM -27% | [3]; at 33.0 µM -9% | [3]; at 100.0 µM 6% | [4]; at 1.2 µM -30% | [4]; at 3.7 µM -10% | [4]; at 11.0 µM -27% | [4]; at 33.0 µM 38% | [5]; at 1.2 µM -15% | [5]; at 3.7 µM -16% | [5]; [17] -2% | [5]; at 11.0 µM -4% | [5]; at 33.0 µM 51% | [5]; at 50.0 µM 49% | [6]; at 1.2 µM -8% | [6]; at 3.7 µM -17% | [6]; [17] 15% | [6]; at 11.0 µM 11% | [6]; at 50.0 µM 25.4% | [7]; at 1.2 µM -31% | [7]; at 3.7 µM -36% | [7]; at 11.0 µM -16% | [7]; at 33.0 µM 17% | [8]; [17] 19% | [9]; at 1.2 µM -22% | [9]; at 3.7 µM -41% | [9]; at 11.0 µM -27% | [9]; at 33.0 µM 52% | [10]; [17] -5% | [10]; [18] 69% | [10]; at 50.0 µM 22.4% | [11]; at 1.2 µM -13% | [11]; at 3.7 µM 0% | [11]; [17] 19% | [11]; at 11.0 µM -2% | [11]; at 33.0 µM 54% | [12]; at 1.2 µM -50% | [12]; at 3.7 µM -36% | [12]; at 11.0 µM -37% | [13]; at 1.2 µM -17% | [13]; at 3.7 µM -13% | [13]; at 11.0 µM 3% | [13]; at 33.0 µM 57% | [14]; [17] 46% | [15]; at 1.2 µM -23% | [15]; at 3.7 µM -19% | [15]; at 11.0 µM -31% | [15]; at 33.0 µM 47%
active: [1]; at 100.0 µM 82% | [2]; at 100.0 µM 92% | [4]; at 100.0 µM 91% | [5]; [18] 94% | [5]; at 100.0 µM 91% | [6]; at 33.0 µM 78% | [6]; [18] 96% | [6]; at 100.0 µM 93% | [7]; at 100.0 µM 84% | [8]; [18] 95% | [8]; at 50.0 µM 72.4% | [9]; at 100.0 µM 86% | [11]; [18] 95% | [11]; at 50.0 µM 80.5% | [11]; at 100.0 µM 91% | [12]; at 33.0 µM 74% | [12]; at 100.0 µM 92% | [13]; at 100.0 µM 90% | [14]; [18] 94% | [14]; at 50.0 µM 84.3% | [15]; at 100.0 µM 87%

Cc1cccc2c1nc1ccc(Cl)cc1[n+]2C
inactive: [1]; at 1.2 µM 0% | [1]; at 3.7 µM 9% | [2]; at 1.2 µM -1% | [2]; at 3.7 µM 4% | [2]; at 11.0 µM 41% | [3]; at 1.2 µM -4% | [3]; at 3.7 µM 4% | [3]; at 11.0 µM 64% | [4]; at 1.2 µM 0% | [4]; at 3.7 µM 7% | [4]; at 11.0 µM 59% | [5]; at 1.2 µM 2% | [5]; at 3.7 µM 9% | [5]; [17] 11% | [6]; at 1.2 µM 1% | [6]; at 3.7 µM 18% | [6]; [17] 3% | [7]; at 1.2 µM 2% | [7]; at 3.7 µM 8% | [7]; at 11.0 µM 57% | [8]; [17] 26% | [9]; at 1.2 µM -5% | [9]; at 3.7 µM -4% | [10]; [17] 4% | [11]; at 1.2 µM 0% | [11]; at 3.7 µM 10% | [11]; [17] 0% | [12]; at 1.2 µM -2% | [12]; at 3.7 µM 2% | [13]; at 1.2 µM -3% | [13]; at 3.7 µM 7% | [16]; at 1.2 µM 3% | [16]; at 3.7 µM 13% | [14]; [17] 25% | [15]; at 1.2 µM 25% | [15]; at 3.7 µM 62%
active: [1]; at 11.0 µM 79% | [1]; at 33.0 µM 98% | [1]; at 100.0 µM 97% | [2]; at 33.0 µM 97% | [2]; at 100.0 µM 96% | [3]; at 33.0 µM 93% | [3]; at 100.0 µM 95% | [4]; at 33.0 µM 98% | [4]; at 100.0 µM 98% | [5]; at 11.0 µM 84% | [5]; at 33.0 µM 96% | [5]; [18] 96% | [5]; at 50.0 µM 98% | [5]; at 100.0 µM 97% | [6]; at 11.0 µM 85% | [6]; at 33.0 µM 96% | [6]; [18] 96% | [6]; at 50.0 µM 98.8% | [6]; at 100.0 µM 97% | [7]; at 33.0 µM 97% | [7]; at 100.0 µM 97% | [8]; [18] 97% | [8]; at 50.0 µM 98.8% | [9]; at 11.0 µM 89% | [9]; at 33.0 µM 96% | [9]; at 100.0 µM 95% | [10]; [18] 95% | [10]; at 50.0 µM 96.5% | [11]; at 11.0 µM 82% | [11]; at 33.0 µM 95% | [11]; [18] 94% | [11]; at 50.0 µM 98% | [11]; at 100.0 µM 96% | [12]; at 11.0 µM 92% | [12]; at 33.0 µM 97% | [12]; at 100.0 µM 95% | [13]; at 11.0 µM 82% | [13]; at 33.0 µM 97% | [13]; at 100.0 µM 97% | [16]; at 11.0 µM 89% | [16]; at 33.0 µM 97% | [16]; at 100.0 µM 97% | [14]; [18] 95% | [14]; at 50.0 µM 98.3% | [15]; at 11.0 µM 91% | [15]; at 33.0 µM 97% | [15]; at 100.0 µM 96%

Source: PubChem BioAssay (NCI)
